Results as given in PubChem BioAssay AID1159580 (chemical genetic matrix, 2015).
About 2,000 (36%) of roughly 5,500 compounds were called active. About 18% were inconclusive and are not listed. Rule as the data show it: active = normalized growth mostly below about 0.91 (no sharp cut-off); inconclusive = no clear call, values can overlap the other calls; inactive = mostly above about 0.92. This is one part of the list.

Assay: chemical genetic growth profiling, strain panel (AID 1159580);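 also: tested at 20 µM; growth read once vehicle control cultures reached saturation at 30 °C; 1 = growth at the plate median or of vehicle wells; lower values mean less growth of the strain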
Details: S. cerevisiae deletion strains, growth OD

Measured: normalized growth

CC(=O)N[C@@H](CC(=O)O)C(=O)O
inactive: locus YAL013W, strain DEP1, active compounds read low 1.01 | locus YAL021C, strain ccr4, active compounds read low 0.998 | locus YAL026C, strain drs2, active compounds read low 1.01 | locus YAL030W, strain snc1, active compounds read low 0.997 | locus YBL061C, strain skt5, active compounds read low 1.01 | locus YBR009C, strain hhf1, active compounds read low 1.01 | locus YBR021W, strain FUR4, active compounds read low 1.02 | locus YBR023C, strain chs3, active compounds read low 1 | locus YBR171W, strain sec66, active compounds read low 1 | locus YBR229C, strain ROT2, active compounds read low 1.01 | locus YBR231C, strain swc5, active compounds read low 0.982 | locus YBR279W, strain paf1, active compounds read low 1 | locus YCL011C, strain gbp2, active compounds read low 1.01 | locus YCL016C, strain dcc1, active compounds read low 1 | locus YCL029C, strain bik1, active compounds read low 1.03 | locus YCL069W, strain vba3, active compounds read low 1.01 | locus YCR088W, strain abp1, active compounds read low 1 | locus YDL005C, strain med2, active compounds read low 0.997 | locus YDL035C, strain GPR1, active compounds read low 1 | locus YDL040C, strain nat1, active compounds read low 1.01 | locus YDL074C, strain BRE1, active compounds read low 1.01 | locus YDL101C, strain DUN1, active compounds read low 1.01 | locus YDL134C, strain PPH21, active compounds read low 1.01 | locus YDL185W, strain tfp1, active compounds read low 1.02 | locus YDL192W, strain arf1, active compounds read low 1.02 | locus YDR001C, strain nth1, active compounds read low 1.01 | locus YDR069C, strain doa4, active compounds read low 1.03 | locus YDR101C, strain arx1, active compounds read low 1.02 | locus YDR137W, strain rgp1, active compounds read low 0.997 | locus YDR150W, strain NUM1, active compounds read low 1.01 | locus YDR159W, strain sac3, active compounds read low 0.969 | locus YDR162C, strain NBP2, active compounds read low 1.01 | locus YDR195W, strain ref2 0.972 | locus YDR297W, strain sur2, active compounds read low 1.02 | locus YDR318W, strain mcm21, active compounds read low 1.01 | locus YDR334W, strain swr1, active compounds read low 1.01 | locus YDR335W, strain msn5, active compounds read low 1.01 | locus YDR388W, active compounds read low 1.01 | locus YDR392W, strain spt3, active compounds read low 0.932 | locus YDR502C, strain sam2, active compounds read low 1.02 | locus YEL003W, strain gim4, active compounds read low 1.01 | locus YEL037C, strain rad23, active compounds read low 1.01 | locus YEL061C, strain CIN8 (second series), active compounds read low 1.01 | locus YEL061C, strain CIN8, active compounds read low 1.01 | locus YER015W, strain faa2, active compounds read low 1.01 | locus YER016W, strain bim1, active compounds read low 1 | locus YER110C, active compounds read low 1.02 | locus YER111C, strain swi4, active compounds read low 1.01 | locus YER155C, strain BEM2 (second series), active compounds read low 0.999 | locus YER155C, strain BEM2, active compounds read low 1.01 | locus YER167W, strain BCK2, active compounds read low 1.01 | locus YFR010W, strain ubp6, active compounds read low 1 | locus YGL078C, strain dbp3, active compounds read low 1.01 | locus YGL086W, strain mad1, active compounds read low 1.01 | locus YGL167C, strain pmr1, active compounds read low 1 | locus YGL173C, strain kem1, active compounds read low 1.02 | locus YGL227W, strain vid30, active compounds read low 1.01 | locus YGL240W, strain doc1, active compounds read low 0.984 | locus YGL248W, strain PDE1, active compounds read low 1 | locus YGL253W, strain hxk2, active compounds read low 1.01 | locus YGR078C, strain PAC10, active compounds read low 1.01 | locus YGR135W, strain pre9, active compounds read low 1.01 | locus YGR229C, strain SMI1, active compounds read low 1.01 | locus YGR252W, strain gcn5, active compounds read low 0.959 | locus YHR013C, strain ard1, active compounds read low 1.01 | locus YHR027C, strain rpn1, active compounds read low 0.993 | locus YHR030C, strain SLT2, active compounds read low 1.01 | locus YHR079C, strain IRE1 (second series), active compounds read low 1.01 | locus YHR094C, strain hxt1, active compounds read low 1.01 | locus YHR129C, strain ARP1, active compounds read low 0.997 | locus YHR142W, strain chs7, active compounds read low 1.01 | locus YHR200W, strain rpn10, active compounds read low 1.02 | locus YIL066C, strain RNR3, active compounds read low 1.02 | locus YIL073C, strain SPO22, active compounds read low 1.02 | locus YIL125W, strain kgd1, active compounds read low 1.01 | locus YIR030C, strain dcg1, active compounds read low 1.03 | locus YJL092W, strain hpr5, active compounds read low 1.01 | locus YJL095W, strain BCK1 (second series), active compounds read low 0.999 | locus YJL095W, strain BCK1, active compounds read low 1.02 | locus YJL115W, strain asf1, active compounds read low 1 | locus YJL129C, strain trk1, active compounds read low 1 | locus YJL134W, strain LCB3, active compounds read low 1.01 | locus YJL154C, strain vps35, active compounds read low 1.01 | locus YJL164C, strain tpk1, active compounds read low 1 | locus YJL166W, strain qcr8, active compounds read low 1.01 | locus YJL168C, strain set2, active compounds read low 1.01 | locus YJL187C, strain SWE1 (second series), active compounds read low 1.01 | locus YJL187C, strain SWE1, active compounds read low 1.03
